Reference: the supplement of paper PMC8728848
Only a selection was taken, and the strongest signals are over-represented in it overall.

Assays:
Experiment in all cases: glycan array binding signal (z-score within array); higher = stronger binding
Conditions in all cases: glycan notation: IUPAC condensed, linker removed
[1] = target: GlcNAc(b1-2)[GlcNAc(b1-4)]Man(a1-3)[GlcNAc(b1-4)][GlcNAc(b1-2)[GlcNAc(b1-6)]Man(a1-6)]Man(b1-4)GlcNAc(b1-4)[Fuc(a1-6)]GlcNAc
Outline: (§1)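 Columns mapping to the same glycan were averaged after glycan names were converted to IUPAC-condensed notation. The data come from 3228 arrays in the Consortium for Functional Glycomics database, limited to those with an available protein sequence. Binding is reported as a within-array Z-score averaged across arrays of one protein sequence and across linkers.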

[2] = target: GlcNAc(b1-2)[GlcNAc(b1-6)]Man(a1-6)[GlcNAc(b1-2)Man(a1-3)]Man(b1-4)GlcNAc(b1-4)GlcNAc
Outline: as §1

[3] = target: GlcNAc(b1-3)Gal(b1-3)GalNAc
Outline: as §1

[4] = target: GlcNAc(b1-3)Gal(b1-4)GlcNAc(b1-3)Gal(b1-4)GlcNAc(b1-3)Gal(b1-4)GlcNAc(b1-3)Gal(b1-4)GlcNAc(b1-2)Man(a1-3)[GlcNAc(b1-3)Gal(b1-4)GlcNAc(b1-3)Gal(b1-4)GlcNAc(b1-3)Gal(b1-4)GlcNAc(b1-3)Gal(b1-4)GlcNAc(b1-2)Man(a1-6)]Man(b1-4)GlcNAc(b1-4)[Fuc(a1-6)]GlcNAc
Outline: as §1

[5] = target: GlcNAc(b1-3)Gal(b1-4)GlcNAc(b1-3)Gal(b1-4)GlcNAc(b1-3)Gal(b1-4)GlcNAc(b1-3)Gal(b1-4)GlcNAc(b1-2)[GlcNAc(b1-3)Gal(b1-4)GlcNAc(b1-3)Gal(b1-4)GlcNAc(b1-3)Gal(b1-4)GlcNAc(b1-3)Gal(b1-4)GlcNAc(b1-6)]Man(a1-6)[GlcNAc(b1-3)Gal(b1-4)GlcNAc(b1-3)Gal(b1-4)GlcNAc(b1-3)Gal(b1-4)GlcNAc(b1-3)Gal(b1-4)GlcNAc(b1-2)Man(a1-3)]Man(b1-4)GlcNAc(b1-4)[Fuc(a1-6)]GlcNAc
Outline: as §1

[6] = target: GlcNAc(b1-3)Gal(b1-4)GlcNAc(b1-6)[GlcNAc(b1-3)]Gal(b1-4)GlcNAc
Outline: as §1

GlcNAc(b1-3)Man = target: GlcNAc(b1-3)Man
Outline: as §1

[7] = target: GlcNAc(b1-4)GlcNAc(b1-4)GlcNAc(b1-4)GlcNAc(b1-4)GlcNAc(b1-4)GlcNAc
Outline: as §1

[8] = target: GlcNAc6S(b1-3)Gal(b1-4)GlcNAc
Outline: as §1

Kdn(a2-6)Gal(b1-4)GlcNAc = target: Kdn(a2-6)Gal(b1-4)GlcNAc
Outline: as §1

[9] = target: Man(a1-3)[Man(a1-6)]Man(a1-6)[Man(a1-3)]Man
Outline: as §1

Man(b1-4)GlcNAc = target: Man(b1-4)GlcNAc
Outline: as §1

[10] = target: Neu5Ac(a2-3)Gal(b1-3)GalNAc(b1-4)[Neu5Ac(a2-3)]Gal(b1-4)Glc
Outline: as §1

[11] = target: Neu5Ac(a2-3)Gal(b1-3)GlcNAc(b1-2)Man(a1-3)[Neu5Ac(a2-3)Gal(b1-3)GlcNAc(b1-2)Man(a1-6)]Man(b1-4)GlcNAc(b1-4)GlcNAc
Outline: as §1

[12] = target: Neu5Ac(a2-3)Gal(b1-4)GlcNAc(b1-2)[Neu5Ac(a2-3)Gal(b1-4)GlcNAc(b1-6)]Man(a1-6)[Neu5Ac(a2-3)Gal(b1-4)GlcNAc(b1-2)Man(a1-3)]Man(b1-4)GlcNAc(b1-4)GlcNAc
Outline: as §1

[13] = target: Neu5Ac(a2-3)Gal(b1-4)GlcNAc(b1-3)Gal(b1-4)GlcNAc(b1-3)Gal(b1-4)GlcNAc
Outline: as §1

[14] = target: Neu5Ac(a2-3)Gal(b1-4)GlcNAc(b1-3)Gal(b1-4)GlcNAc(b1-3)[Neu5Ac(a2-3)Gal(b1-4)GlcNAc(b1-3)Gal(b1-4)GlcNAc(b1-6)]GalNAc
Outline: as §1

[15] = target: Neu5Ac(a2-3)Gal(b1-4)GlcNAc(b1-6)GalNAc
Outline: as §1

[16] = target: Neu5Ac(a2-6)Gal(b1-4)GlcNAc(b1-2)Man(a1-3)[Neu5Ac(a2-6)Gal(b1-4)GlcNAc(b1-2)Man(a1-6)]Man(b1-4)GlcNAc(b1-4)GlcNAc
Outline: as §1

[17] = target: Neu5Ac(a2-6)Gal(b1-4)GlcNAc(b1-2)[Neu5Ac(a2-6)Gal(b1-4)GlcNAc(b1-4)]Man(a1-3)[GlcNAc(b1-4)][Neu5Ac(a2-6)Gal(b1-4)GlcNAc(b1-2)[Neu5Ac(a2-6)Gal(b1-4)GlcNAc(b1-6)]Man(a1-6)]Man(b1-4)GlcNAc(b1-4)GlcNAc
Outline: as §1

[18] = target: Neu5Ac(a2-6)Gal(b1-4)GlcNAc(b1-6)GalNAc
Outline: as §1

[19] = target: Neu5Ac(a2-6)Gal(b1-4)GlcNAc(b1-6)[Gal(b1-3)GlcNAc(b1-3)]Gal(b1-4)Glc
Outline: as §1

[20] = target: Neu5Ac(a2-6)GalNAc(b1-4)GlcNAc6S
Outline: as §1

[21] = target: Neu5Ac(a2-8)Neu5Ac(a2-8)Neu5Ac
Outline: as §1

[22] = target: Neu5Gc(a2-3)Gal(b1-3)[Fuc(a1-4)]GlcNAc
Outline: as §1

[23] = target: Neu5Gc(b2-6)Gal(b1-4)GlcNAc
Outline: as §1

B1: CvGal2 (Crassostrea virginica) (protein)
chain: MGSSHHHHHHSSGLVPRGSHMRIREAGKRKDTTKVYQIPDGLFPGQQVMLRGRVPWGSKSFSINFSATPRMGEGDILFHLNPRPSEGVCIRNALLNGSWGAEEKWQPYFPFDDGRSFSVKIEVTNDAFRTFVNGRPFVDFLHRTDFRAGKYLTLREGAEYYDVIFQSKPNIPLTTAIHNGMRIGKTIRIRGMCTAQDGFAINFNDNRNNIYFHFNARPAQRTVVRNSYFGSWGNEETAISKEFPFYPFLYFYASFVCMEDKFAVYVNDEHFIDFAHRGNPNNISVLQIKGSVNVLDTECLEPMGEDAMTEVDSGLENGDLFVLNGLMTERGKTFAVNFLNGFTENDDIALHFNPRKSTGEVVLNSRYGGAWQSEEKVALPGVFWSNRPLQVKVETKRNKFKIYVNGVDLAKYKIRGNVEDVHAVQVKGDVFLLETLLLKRLMKPVWERLTGGIRPGTWVTLQGTPKKNWQQFVVNFALDDTLDGDIAFHFNVRRGARQVVRNHRQSGAWGREETVTPFFAFDSEATFEIVFFVKEEKFLIYFNGKLFFEFVHRVPVERITHIYMDGDCNFYEPEVVI
glycan array binding signal (z-score) [1]: -0.32
glycan array binding signal (z-score) [2]: -0.338
glycan array binding signal (z-score) [3]: -0.316
glycan array binding signal (z-score) [4]: -0.163
glycan array binding signal (z-score) [5]: 0.428
glycan array binding signal (z-score) [6]: -0.345
glycan array binding signal (z-score) (GlcNAc(b1-3)Man): -0.33
glycan array binding signal (z-score) [7]: -0.345
glycan array binding signal (z-score) [8]: -0.328
glycan array binding signal (z-score) (Kdn(a2-6)Gal(b1-4)GlcNAc): -0.329
glycan array binding signal (z-score) [9]: -0.325
glycan array binding signal (z-score) (Man(b1-4)GlcNAc): -0.333
glycan array binding signal (z-score) [10]: -0.328
glycan array binding signal (z-score) [11]: -0.338
glycan array binding signal (z-score) [12]: -0.325
glycan array binding signal (z-score) [13]: -0.337
glycan array binding signal (z-score) [14]: -0.323
glycan array binding signal (z-score) [15]: -0.339
glycan array binding signal (z-score) [16]: -0.305
glycan array binding signal (z-score) [17]: -0.336
glycan array binding signal (z-score) [18]: -0.339
glycan array binding signal (z-score) [19]: -0.133
glycan array binding signal (z-score) [20]: -0.331
glycan array binding signal (z-score) [21]: -0.335
glycan array binding signal (z-score) [22]: -0.338
glycan array binding signal (z-score) [23]: -0.336
